# High-throughput results: PubChem BioAssay, several laboratories
# Cav32 inh = human Cav3.2 channel inhibition, primary screen | O95180 | Cav3.2-expressing cells, Fluo-4 calcium fluorescence FDSS; stronger effect = lower value | B-score at 10 µM | 100,000 compounds, 4% hits;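 active means single-dose well whose peak fluorescence ratio is a statistical outlier from its plate by either plate-standardised score or position-corrected B-score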
# CYP2C9 activ = activators of human CYP2C9; P11712; 96,000 compounds, 1.4% hits; activation factor at 5 µM; recombinant CYP2C9, luciferin-H conversion, luminescence; stronger effect = higher value; factor 1 = untreated enzyme, 0 = blocked; AID 1024;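 active means activation factor of 2 or more for CYP2C9 at a 5 µM dose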;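 further: 0 = sulfaphenazole-blocked wells and 1 = vehicle-only wells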
# CYP2C19 inh = inhibitors of human CYP2C19; P33261; CYP2C19 Supersomes, luciferin-H EGE luminescence, 30 min; inhibition, % at 5 µM; 96,000 compounds, 21% hits; AID 778;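 active means CYP2C19 inhibition above a set limit at 5 µM in the primary screen, cut at about 50% in these data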;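 further: plate controls were negative control wells for no effect and 2.5 mM tranylcypromine positive control for full effect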
# Target sequence (P33261 whole entry, looked up): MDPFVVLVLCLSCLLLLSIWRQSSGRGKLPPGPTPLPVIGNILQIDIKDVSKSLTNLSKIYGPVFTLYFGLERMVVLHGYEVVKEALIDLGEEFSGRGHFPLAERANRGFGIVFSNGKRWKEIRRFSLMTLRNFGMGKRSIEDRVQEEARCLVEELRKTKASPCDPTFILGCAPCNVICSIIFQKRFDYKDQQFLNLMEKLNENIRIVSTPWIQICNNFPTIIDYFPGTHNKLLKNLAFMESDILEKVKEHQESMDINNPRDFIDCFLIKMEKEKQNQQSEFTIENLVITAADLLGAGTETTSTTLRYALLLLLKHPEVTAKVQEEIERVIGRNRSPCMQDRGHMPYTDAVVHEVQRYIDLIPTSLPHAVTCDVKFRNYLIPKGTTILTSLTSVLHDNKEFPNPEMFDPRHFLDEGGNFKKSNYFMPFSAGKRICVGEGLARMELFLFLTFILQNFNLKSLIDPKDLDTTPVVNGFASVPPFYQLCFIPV
# CYP2C19 act = increases human CYP2C19 enzyme activity; AID 1025; recombinant CYP2C19, luciferin-H EGE luminescence; stronger effect = higher value; 0 = fully inhibited enzyme, 1 = untreated enzyme; activation factor at 5 µM; 96,000 tested, under 10 active; P33261;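 active means activation factor of at least 2 at 5 µM in the primary screen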;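 further: 0 = wells with 2.5 mM tranylcypromine and 1 = vehicle-only wells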
# CYP2C9 inhib = inhibitors of human CYP2C9 | CYP2C9 Supersomes, luciferin-H conversion, luminescence | inhibition, % at 5 µM | 96,000 compounds, 20% hits | AID 777;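 active means blocking of liver enzyme CYP2C9 beyond about 50% at 5 µM, limit read from the data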
# Active calls of the source: *; nt = not tested or not shown. In the library only some 27% were active in any assay of this set; here they are far more common.
SMILES,Cav32 inh,CYP2C9 activ,CYP2C19 inh,CYP2C19 act,CYP2C9 inhib
Fc1ccccc1N1CCN(C(c2ccncc2)c2nnnn2C2CCCC2)CC1 (stereo not given),-0.15,0.4,86*,0.1,64*
Cc1cccn2c(=O)c(/C=C(\C#N)S(=O)(=O)c3ccccc3)c(N3CCC(C(N)=O)CC3)nc12,1.8,0.2,30,0.7,82*
CC(=O)OCC(OC(C)=O)C(OC(C)=O)C(OC(C)=O)C(=O)Nc1ccccc1C (stereo not given),0.0041,1,-2,1,4
O=C(c1ccco1)N1CCN(c2ccc(Cl)c(Cl)c2)CC1,-4.1*,nt,nt,nt,nt
CN1CCN(S(=O)(=O)c2ccc(-c3ccccc3)cc2)CC1,0.36,0.8,44,0.6,25
CC(C)n1cc(NC(=O)c2cc(-c3ccccc3)on2)cn1,-2,0.7,29,0.7,26
Cc1ccc(NS(=O)(=O)c2ccc(NS(=O)(=O)c3cccs3)cc2)cc1,-1.7,0.1,50,0.5,87*
Cc1ccccc1C(=O)NCc1nnc(SCC(=O)N2CCN(c3ccccc3)CC2)n1C,-0.011,1,12,0.9,1
Nc1nc(-c2ccccc2)cs1,1.7,1.1,4,1,-6
CCNc1nc(NC(C)C)nc(OCCNS(=O)(=O)c2cc(C)ccc2C)n1,-0.085,1.4,50,0.5,-40
Cc1cc(C2C(C#N)=C(N)SC(N)=C2C#N)c(C)s1,nt,1,92*,0.1,2
O=C1N(Cc2ccccc2)CCCC12CCCN(Cc1ccccc1)C2=O,-0.26,1,35,0.7,-4
Cc1ccccc1NC(=S)NC(NC(=O)COc1ccccc1)C(Cl)(Cl)Cl (stereo not given),-2.8,0.3,61*,0.4,72*
O=C(CSc1nnnn1C1CCCCC1)Nc1cccc(NC(=O)c2ccco2)c1,-3.8,0.2,69*,0.3,77*
CCOc1ccc(CNC(=O)CCn2c(=O)oc3ccccc32)cc1OC,0.43,0.9,27,0.7,8
CCCn1c(SCC(=O)N2CCCc3ccccc32)nc2c1c(=O)n(C)c(=O)n2C,nt,0.2,31,0.7,79*
O=[N+]([O-])c1ccc(Oc2cccc(Br)c2)c2ccncc12,-0.35,0.8,58*,0.4,16
COc1cc(OC)cc(C(=O)NC(C(=O)NCCN(C)C)C23CC4CC(CC(C4)C2)C3)c1 (stereo not given),1.4,1,93*,0.1,2
O=C(O)c1ccc(Cl)c(S(=O)(=O)N2CCCCCC2)c1,0.63,0.8,0,1,15
Clc1ccc(C(c2nnnn2C2CCCC2)N2CCN(Cc3ccncc3)CC2)cc1 (stereo not given),nt,0.1,98*,0,90*
O=C1CSC(c2cn(-c3ccccc3)nc2-c2ccccc2)N1Cc1ccco1 (stereo not given),-4.7*,0,86*,0.1,96*
Cc1nc(SCC(=O)N2CC(C)OC(C)C2)nc(C)c1C (stereo not given),-0.083,1.1,-11,1.1,-10
O=C(c1ccco1)N1CCN(S(=O)(=O)c2cccc(C(F)(F)F)c2)CC1,-0.0025,0.3,83*,0.2,71*
CON(C)c1nc(OCCNC(=O)OCc2ccc(Cl)cc2C)nc(N(C)C)n1,-1.4,nt,nt,nt,nt
Cc1nc(NC(=O)COC(=O)CCS(=O)(=O)c2ccccc2Cl)c(Cl)cc1Cl,0.59,0.9,38,0.6,6
SMILES,Cav32 inh,CYP2C9 activ,CYP2C19 inh,CYP2C19 act,CYP2C9 inhib
CCOC(=O)Cc1csc(NC(=O)CSc2nncn2C)n1,-0.52,nt,nt,nt,nt
COc1cccc(-c2nnc(SCC(=O)Nc3ccc(S(N)(=O)=O)cc3)n2C)c1,-0.041,0.6,3,1,38
CCc1ccc(CNc2ccc(O)cc2)cc1,-2.5,0.8,82*,0.2,23
O=C(c1ccc2ccccc2n1)N1CCN(c2ccccc2O)CC1,0.71,0.6,58*,0.4,41
O=C(Cn1[nH]c(=O)c2ccccc2c1=O)N1CC=C(c2ccccc2)CC1,-0.25,0.3,81*,0.2,67*
COc1ccc(-c2noc(CCC(=O)Nc3cccc(C)c3)n2)cc1,-0.33,0.9,31,0.7,13
O=C(NCC1CCCO1)C1CCC(N2C(=O)c3ccccc3C2=O)CC1 (stereo not given),-0.54,0.3,56*,0.4,72*
CCC(C)c1ccc(OCCn2cc(/C=N/NC(=O)CSc3nnc(C)s3)c3ccccc32)cc1 (stereo not given),-1.9,0.8,12,0.9,16
COC(=O)c1ccc(CSc2nc3ccccc3c(=O)n2CC(C)C)o1,-4.7*,0.4,38,0.6,57*
Cc1cccc(-c2nsc(SCC(=O)NCc3ccco3)n2)c1,-3.9*,0.3,21,0.8,68*
CC(C)Oc1ccc2c(=O)c(-c3ccccc3)coc2c1,0.047,nt,nt,nt,nt
Cc1nc(SCC(=O)c2cccs2)c2oc3ccccc3c2n1,-2.4,0.4,26,0.7,64*
Cc1ccc(CNC(=O)CSc2c3c(nc4cc(Cl)ccc24)CCCC3)o1,-1.4,0.6,80*,0.2,39
CCC1CCCCN1C(=O)Cn1c(=O)oc2ccccc21 (stereo not given),-0.38,0.9,83*,0.2,12
COc1ccccc1OCC(=O)NC1CCCCCC1,1.9,1,43,0.6,-5
COc1ccc(C(=O)NCC(=O)OC2CCCCC2=O)cc1 (stereo not given),-0.15,1,81*,0.2,0
Cc1ccc(OC(C)C(=O)N2CCCc3ccccc32)cc1 (stereo not given),-2.5,0.6,54*,0.5,44
Cc1cc(O)ccc1C1(c2ccc(O)cc2C)OC(=O)c2ccccc21,-4.2,nt,nt,nt,nt
Cc1nc2cc(-c3cccc(F)c3)nn2c(N2CCN(C(=O)c3ccco3)CC2)c1C,nt,1,7,0.9,4
Cn1cccc1C(=S)N=P(C1CCCCC1)(N1CCOCC1)N1CCOCC1,-0.14,1.1,12,0.9,-11
CCCNS(=O)(=O)c1ccc(OCC(=O)NCCCOC)cc1,0.77,nt,nt,nt,nt
O=S(=O)(Nc1ccc(N2CCOCC2)cc1)c1ccc2ccccc2c1,nt,0.5,92*,0.1,46
CCCCNC(=O)c1sc2ncnc(N3CCc4ccccc4C3)c2c1C,-5.1*,0.1,18,0.8,94*
COc1ccc(NC(=S)NCCSc2ccc(Cl)cc2)c(OC)c1,-1.9,1.5,44,0.6,-49
CN(C)NC(=S)Nc1ccc(Cl)cc1,-1.1,0.8,91*,0.1,24
COc1ccc(CCN2C(=O)CC(N3CCN(c4ccccn4)CC3)C2=O)cc1OC (stereo not given),0.39,1,9,0.9,-2
